According to ChEMBL document CHEMBL3988442, “University of Dundee, Small-Polar-MMV Screening Library” (2021):
Among all 38,000 compounds or so, about 1,200 (3.2%) showed an effect of 50% or more. The median lay at about -58%. The entries come from a sample that favours strong results as a whole.

system: Plasmodium falciparum; assay: Calibr Malaria Delayed Death Assay SOP; assay type: functional, organism-based; design: scale not given: in the data most compounds retested in dose-response had high values; details: concentration 4.99e-06 (unit not given; other assays of the set use mol/L)

Row | SMILES | Percent Effect
1 | CN1C(Cn2cccn2)C[C@@H]2CN(Cc3cccnc3)CC[C@@H]21.O=C(O)C(F)(F)F.O=C(O)C(F)(F)F.O=C(O)C(F)(F)F.O=C(O)C(F)(F)F (some centres not stated) | 11.1%
2 | Cc1cccc(N2CC[C@H]3[C@H](CO[C@@H]3CN(C)Cc3ccco3)C2)n1.O=C(O)C(F)(F)F.O=C(O)C(F)(F)F | 3.761%
3 | COc1ccc(Cl)cc1-c1nc(N)nc(N(C)C)n1 | -104.8%
4 | CC(NC(=O)C1CN(c2ncnc3c2nnn3C)C1)c1ccccc1 (configuration not stated) | -135.3%
5 | COc1ccc(F)c(F)c1CN1CC(=O)N(c2ccccc2C)CC1C (configuration not stated) | 28.54%
6 | Cc1ccc(NC2CCN(C(=O)COc3cccc(F)c3)CC2)nn1 | -0.3434%
7 | I.c1ccc(OCCNC2=NCCCN2)cc1 | 17.05%
8 | CN(c1ncccc1CNCc1ncc[nH]1)C1CCCCC1 | 37.42%
9 | CSCCCN1CCN(c2ccc(Cl)cn2)CC1 | 28.74%
10 | OCc1csc(N2CCCC(COc3cccc(F)c3)C2)n1 (configuration not stated) | 81.1%
11 | CN(C)c1ncc(CNC(=O)Nc2ccc(C(F)(F)F)cc2)n1C | 68.14%
12 | CSc1ccc(C(=O)N2CC(=O)N(CC3CC3)CC(O)C2)cc1 (configuration not stated) | -80.98%
13 | Cc1ccc2c(c1)C(NC(C)C)CC21CCNCC1.Cl (configuration not stated) | -48.62%
14 | CCS(=O)(=O)Nc1cnn(Cc2cccc(Cl)c2)c1 | -156.5%
15 | CC(C)Nc1nc(N2CCCC2)nc2c1CN(S(C)(=O)=O)CC2 | 50.55%
16 | Cc1cc(C)nc(N2CCCC(c3nccn3CCCN(C)C)C2)c1 (configuration not stated) | 50.47%
17 | COCCCNc1nc(CNC(C)=O)cc(-c2ccco2)n1 | -87.48%
18 | Cc1ccc(N2CCc3ncnc(N(C)C)c3CC2)nn1 | -119.5%
19 | CCOc1ccc(NC(C)C(=O)Nc2cc(C)no2)cc1 (configuration not stated) | -61.09%
20 | O=C(Cc1ccc2c(c1)CCC2)NC1CCN(Cc2ccccc2)CC1 | 27.79%
21 | CCC(NC(=O)CNCC(F)(F)F)c1cc(F)ccc1F (configuration not stated) | -157%
22 | CN(Cc1cc(F)cc2cccnc12)CC1CCN(CCO)CC1 | 84.26%
23 | CC(=O)N(Cc1noc(C2CC2)n1)C1CCN(Cc2cc(C)on2)C1 (configuration not stated) | -9.487%
24 | CN(C)c1ccc(CNC2(c3ccc(F)cc3)CCOCC2)cc1F | 25.79%
25 | O=C(O)C(F)(F)F.O=C(O)C(F)(F)F.O=C(O)CN1CCC(F)(F)C2(CCN(c3ccccc3)C2)C1 (configuration not stated) | 66.58%
26 | N#Cc1cccc(CN2CC[C@@H]3CO[C@@H](CN4CCCC4)[C@@H]3C2)c1.O=C(O)C(F)(F)F.O=C(O)C(F)(F)F | 9.568%

Row | SMILES | Percent Effect
27 | Cc1cc(=O)n2nc(Oc3ccc(C#N)cc3Cl)sc2n1 | 19.91%
28 | Cc1ccc(CNC(CN2CCN(C)CC2)c2ccccc2)cc1C (configuration not stated) | -112.6%
29 | CC(NCC1CCN(CCO)CC1)c1ccc(C(F)(F)F)cc1 (configuration not stated) | 88.54%
30 | CN(CCCOc1ccccc1)S(=O)(=O)c1cnn(C)c1 | -2.544%
31 | CN(C)CCN1CCN(Cc2cccs2)Cc2cccnc21.O=C(O)C(F)(F)F.O=C(O)C(F)(F)F.O=C(O)C(F)(F)F | 77.04%
32 | CC(C)(C#N)c1ccccc1CN(CCO)Cc1ccsc1 | -17.47%
33 | O=C1CC(NS(=O)(=O)c2ccc3ccccc3c2)CN1 (configuration not stated) | -65.16%
34 | Cc1ncc(CNC(=O)Cc2cccs2)c(C2CCCN2C)n1 (configuration not stated) | -27.86%
35 | Fc1ccc(-n2cccn2)c(CN2CCCCC2CCn2ccnc2)c1 (configuration not stated) | 3.883%
36 | CN1CC(C(=O)N2CCN(c3cccc(Cl)c3)C(=O)C2)NC1=O (configuration not stated) | -61.36%
37 | COc1ccccc1C1(CNc2nnc(C)c(C)c2C#N)CCOCC1 | 0.02654%
38 | Cc1ccc(CN2CCCC3(CCN(Cc4ccc(C)o4)C3)C2)o1 (configuration not stated) | 14.98%
39 | O=C(O)C(F)(F)F.O=C(O)C(F)(F)F.c1cnc(NC[C@H]2OC[C@@H]3CCN(Cc4ccsc4)C[C@@H]32)nc1 | -30.65%
40 | CCCc1cc(CNC(=O)Cc2cc(C)no2)on1 | -176%
41 | Fc1ccc(OCCCNC2=NCCCN2)cc1.I | 2.763%
42 | CC(C)(C)[S+]([O-])CCNC(=O)c1ccc(Cl)c2cccnc12 (configuration not stated) | -47.19%
43 | CC(C)n1ncc2c1NC(=O)CC21C(=O)Nc2c(Cl)ccc(Cl)c21 (configuration not stated) | 83.19%
44 | Cc1ccnc(N2CCC(OCCN3CCCCC3)C2)n1 (configuration not stated) | -84.22%
45 | COCC(=O)N(Cc1cccc(C)c1)Cc1ccccc1OC | -1.416%
46 | O=C1CCCN1CCN1CCCC(c2ccn[nH]2)C1 (configuration not stated) | 13.33%
47 | CS(=O)(=O)NCc1nnc2n1CCN(Cc1nccs1)C2 | -79.56%
48 | CN(CCCC1CCCO1)C(=O)c1cccc(C#N)c1 (configuration not stated) | -170.6%
49 | Cc1ccc(C(=O)N2CCCCC2CN(C)C)cc1 (configuration not stated) | -61.09%
50 | CN(Cc1cccnc1)[C@@H]1CN(c2ncc(F)cn2)[C@@H]2CCCO[C@H]12 | -11.41%
51 | O=C(c1ccon1)N1CCN(c2ccncc2Cl)CC1 | -22.81%
52 | CN(C)c1nc(NCCc2cnccn2)ncc1F | -28.24%
